Unmarked numbers belong to inactive results. The rule behind the calls is not given here.
What follows are molecules tested on Botulinum neurotoxin type F light chain protease (Clostridium botulinum) (assay: Clostridium botulinum type F light chain protease inhibitors, microsphere substrate cleavage, validation (AID 588459)). Settings: multiplex microsphere protease substrate cleavage assay, flow cytometry; at 10 µM; active compounds read high.

Row | Structure (SMILES) | inhibition [%]
1 | COc1ccc2[nH]c3c(=O)n(/N=C/[C@H]4C(C)C=C(C)CC4C)c(=O)[nH]c3c2c1 (stereo not given in full) | -1.7
2 | CC(=O)Oc1cc2oc(=O)cc(C)c2cc1OC(C)=O | -1.8
3 | CC(=O)C1=C(Nc2ccc(C)cc2)CC(C)(O)C(C(C)=O)C1c1ccco1 (stereo not given) | 1
4 | CC1(C)C(=O)OC(/C=C\c2ccccc2)C(C)(C)C1=O (stereo not given) | 1.5
5 | CCC(C)NCCOc1ccc(C(C)(C)c2ccccc2)cc1 (stereo not given) | -2
6 | COc1cc(NC(=S)NC(=O)c2cccs2)ccc1NC(=O)C(C)C | -2.2
7 | Cc1ccccc1NC(=O)c1c(C)cc(=O)oc1C | -0.8
8 | Cc1cccc2c1CC(C)(C)N/C2=C\C(N)=O | 1
9 | Cc1ccc([N+](=O)[O-])cc1NC1OC(CO)C(O)C1O (stereo not given) | 1.5
10 | COc1cc(CNCc2ccc(OC)c(OC)c2OC)cc(OC)c1 | 0.5
11 | C[C@]12CC[C@H]3[C@@H](CCC4=CC(=O)CC[C@@]43C)[C@@H]1CC[C@@H]2C(=O)CO | 3.9
12 | CC(C)c1ccc(/C=C/C(=O)O)cc1 | 1.6
13 | COc1ccc(C(=O)/C=C/c2cc(C(=O)O)cc3c2OCOC3)c(O)c1 | 1.3
14 | O=C1CC[C@@H](CN(Cc2ccccc2)Cc2cn[nH]c2-c2cc3ccccc3o2)N1 | 3.7
15 | O=C(Nc1c(C(=O)O)[nH]c2ccccc12)NC1CCCCC1 | 1.6
16 | CC(=O)OC(C)C[N+](C)(C)C (stereo not given) | 0.7
17 | c1cnc2c(c1)ccc1cccnc12 | -1.4
18 | C[N+](C)(C)CCCCCCCCCC[N+](C)(C)C | -0.3
19 | CC[C@H]1OC(=O)[C@H](C)[C@@H](O[C@H]2C[C@@](C)(OC)[C@@H](O)[C@H](C)O2)[C@H](C)[C@@H](O[C@@H]2O[C@H](C)C[C@H](N(C)C)[C@H]2O)[C@](C)(O)C[C@@H](C)[C@@H]2N[C@@H](COCCOC)O[C@H]([C@H]2C)[C@]1(C)O | 3.3
20 | COc1cc2c(cc1OC)C(c1cc(OC)c(OC)c(OC)c1)NCC2 (stereo not given) | 2.3

Row | Structure (SMILES) | inhibition [%]
21 | Cn1c2c(c(=O)[nH]c1=O)C(c1ccc(O)cc1)C1=C(N2)c2ccccc2C1=O (stereo not given) | -0.8
22 | COC(=O)c1cc(OC)c(OC)c(OC)c1[N+](=O)[O-] | 1.9
23 | COc1ccc(C(=O)c2oc3ccc(Br)cc3c2NC(C)=O)cc1 | 0.3
24 | CC(NC(=O)OCc1ccccc1)C(=O)N1CC(O)CC1C(=O)O (stereo not given) | 3.2
25 | C=CCNC(=O)c1ccc(-c2cccc([N+](=O)[O-])c2)o1 | -1.3
26 | COc1ccc([C@H]2[C@H](C(=O)OC(C)(C)C)N3N=Cc4ccccc4C3C23C(=O)c2ccccc2C3=O)cc1OC (stereo not given in full) | -0.2
27 | COc1ccccc1C(=O)Nc1cc2cc(Br)ccc2oc1=O | 3.8
28 | CC(C)N(C(=O)Cc1ccccc1[N+](=O)[O-])C(C)C | -0.6
29 | O=C(O)CCCNc1ccc(S(=O)(=O)Nc2ccccc2C(=O)O)cc1C(=O)O | 1.6
30 | Cc1cccc(N2CCN(C(=S)c3ccccc3)CC2)c1 | 3.3
31 | COC(=O)c1cc(OC)c(OC)cc1NC(=O)CN1C(=O)c2ccccc2C1=O | -3.5
32 | O=C(CCC(=O)c1cccs1)c1cccs1 | 3.2
33 | CCCCC(=O)O[C@]1(C(=O)CO)CC[C@H]2[C@@H]3CCC4=CC(=O)CC[C@]4(C)[C@H]3[C@@H](O)C[C@@]21C | -3.5
34 | C/C(=N/N1CCN(Cc2cccc3ccccc23)CC1)c1cccnc1 | 6.2
35 | CC(=O)Nc1ccc(CN2CCN(C3CCCCC3)C(CCO)C2)cc1 (stereo not given) | -0.2
36 | CN1C2CCC1CC(OC(c1ccccc1)c1ccccc1)C2 (stereo not given) | 2.3
37 | Cc1ccc(NC(=O)CSc2nc(O)c(Cc3ccccc3)c(=O)n2-c2ccccc2)cc1 | -0.8
38 | CCCCCCCC(=O)OCC(O)CO (stereo not given) | -6.1
39 | O=[N+]([O-])c1ccc(O)c2ncccc12 | -1.5
40 | O=c1c2ccccc2nc2n1CCCN2 | -4.6
